Assay outcomes as filed in PubChem BioAssay.
Only some compounds are listed: those with a hit (about 7.4% of all), similar ones and a draw of the others.
D1 allo mod: D1 CRE-luciferase signal change, two-sided – cell-based, HEK293 D1, dopamine EC30, D1 allosteric modulator project, primary screen | D(1A) dopamine receptor (Homo sapiens), P21728 | dopamine EC30 potentiation; actives deviate in either direction | B-score at 10 µM | 58,000 compounds, 5.9% hits;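 active = luminescence count or its row- and column-corrected plate score outside the 99.7% band of the plate's sample wells, on either side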
DAT uptake mod: changed hDAT dopamine uptake under cocaine IC80, either direction, primary screen, cocaine antagonist project, cell-based, LLC-PK1 hDAT, [14C]-dopamine uptake, MLSMR; B-score at 10 µM; LLC-PK1 hDAT cells, [14C]-dopamine uptake with cocaine IC80; actives deviate in either direction; AID 449768, 2010; Sodium-dependent dopamine transporter (Homo sapiens), Q01959; 110,000 compounds, 1.3% hits;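 active = Z score or B-score, a plate-position-corrected score, falls beyond the plate's 99.7% confidence bounds, in either direction; inactive = both scores lie inside the 99.7% bounds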
M1 antagonist: antagonists of rat M1 muscarinic receptor | 64,000 compounds, 3.4% hits | B-score at 10 µM | Muscarinic acetylcholine receptor M1 (Rattus norvegicus), P08482 | CHO-M1 cells, Fluo-4 calcium, ACh EC80 antagonist mode; hits give low values | AID 628, 2007;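 active = calcium fluorescence response, raw or row-and-column corrected B-score, differing from the plate sample mean either way at a set confidence level, mostly lower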
FXIa inh mix: FXIa protease inhibitors in compound pools, primary screen, biochemical, 10-compound mixtures; Coagulation factor XI (Homo sapiens), P03951; purified FXIa, fluorogenic substrate, pooled mixtures; inhibition, % at 5 µM; 62,000 compounds, 0.19% hits;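 also: each value is inhibition by a whole ten-compound pool holding the compound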
M1 agonist: M1 muscarinic receptor agonists, primary screen, CHO-M1 cells, Fluo-4 calcium, agonist mode; Muscarinic acetylcholine receptor M1; Fluo-4 calcium fluorescence; hits give high values; B-score at 10 µM; 64,000 compounds, 3% hits; AID 626, 2007;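 active = fluorescence rise, raw or as B-score row- and column-corrected plate score, outside the 99.7% band of its plate's samples, either direction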
FXIIa mix inh: human factor XIIa inhibitors, primary screen, biochemical, pooled compound mixtures, fluorogenic substrate. Coagulation factor XII (Homo sapiens), P00748. purified FXIIa. inhibition, % at 5 µM. 62,000 compounds, 0.2% hits
Target sequence (P00748 20-372 limits assumed): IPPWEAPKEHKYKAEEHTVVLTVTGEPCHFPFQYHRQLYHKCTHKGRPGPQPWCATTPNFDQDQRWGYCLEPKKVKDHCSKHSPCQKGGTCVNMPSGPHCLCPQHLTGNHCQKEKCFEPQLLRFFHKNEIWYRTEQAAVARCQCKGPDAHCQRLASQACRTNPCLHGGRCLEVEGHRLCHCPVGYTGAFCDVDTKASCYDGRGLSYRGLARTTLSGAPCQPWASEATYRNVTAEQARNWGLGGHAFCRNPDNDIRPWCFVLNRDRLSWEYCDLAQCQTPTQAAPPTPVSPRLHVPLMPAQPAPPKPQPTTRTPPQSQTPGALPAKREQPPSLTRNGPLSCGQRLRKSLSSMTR
Target sequence (P00748 373-615 limits assumed): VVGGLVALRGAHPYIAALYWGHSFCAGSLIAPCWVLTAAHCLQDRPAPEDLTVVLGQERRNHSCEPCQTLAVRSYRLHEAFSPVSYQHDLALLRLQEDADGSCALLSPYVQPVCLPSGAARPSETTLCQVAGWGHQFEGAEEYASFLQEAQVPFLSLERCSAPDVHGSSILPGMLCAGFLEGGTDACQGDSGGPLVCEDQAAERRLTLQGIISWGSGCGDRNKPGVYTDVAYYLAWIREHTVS
D1 PAM confirm: D1 receptor positive allosteric modulators, retest, confirmation, cell-based, HEK293 D1, CRE-luciferase, duplicate; shares compounds with D1 allo mod; dopamine EC30 potentiation; hits give high values; luminescence at 10 µM; 2,200 compounds, 88% hits;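 active = luminescence in either of two replicates above the same-plate mean plus 3 SD of the low-dose dopamine control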
D1 no dopamine: D1 receptor agonism without dopamine, confirmation, mechanism study for D1 allosteric modulator project, cell-based, HEK293 D1, CRE-luciferase, secondary assay 1 | AID 646, 2007 | luminescence, no dopamine; hits give high values | shares compounds with D1 allo mod | luminescence at 10 µM | 1,900 compounds, 0.8% hits; in the data active = luminescence above about 3900
Isoprot counter: isoproterenol response counter-screen activity for D1 modulators. shares compounds with D1 allo mod. HEK293 D1 CRE-luciferase, isoproterenol EC30 counter-screen. calls only at 10 µM. 2,200 compounds, 63% hits. AID 647;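 active = luminescence in either replicate above plate mean of wells with a partly effective reference agonist dose plus 3 SD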;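 also: isoproterenol raises cAMP through native beta-adrenoceptor Gs so signal bypasses D1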
Numbers stand for hits. Rule as the data show it, unless noted: active = inhibition above about 20% (passing the limit was not always enough); inactive = the rest.

`C=CCOC(=O)C1=C(C)OC(N)=C(C(=O)OCC)C12C(=O)N(CC(N)=O)c1ccccc12` (stereo not drawn) gave D1 allo mod inactive, DAT uptake mod inactive, M1 antagonist inactive, FXIa inh mix inactive, M1 agonist inactive and FXIIa mix inh inactive.
`CCC(=NCc1ccco1)c1c(O)[nH]c(=O)[nH]c1=O` gave D1 allo mod 8.6, DAT uptake mod inactive, M1 antagonist inactive, FXIa inh mix inactive, M1 agonist inactive, FXIIa mix inh inactive, D1 PAM confirm 16800 and Isoprot counter active.
COC(=O)N(c1ccccc1)P1(=S)OCCO1 was read as D1 allo mod 5.3, DAT uptake mod inactive, M1 antagonist inactive, FXIa inh mix inactive, M1 agonist inactive, FXIIa mix inh inactive, D1 PAM confirm 11592, D1 no dopamine inactive and Isoprot counter active.
Screening CN(C)CP(=O)(O)CN(C)C=O returned D1 allo mod inactive, DAT uptake mod inactive, M1 antagonist inactive, FXIa inh mix inactive, M1 agonist inactive and FXIIa mix inh inactive.
For CCOC(=O)N(c1ccccc1)P1(=S)OCCO1 the results were D1 allo mod 7.4, DAT uptake mod inactive, M1 antagonist inactive, FXIa inh mix inactive, M1 agonist inactive, FXIIa mix inh inactive, D1 PAM confirm 19704, D1 no dopamine inactive and Isoprot counter active.
For CC1(C)CN=C(Nc2ccc(F)c(F)c2)S1 the results were D1 allo mod 12, DAT uptake mod inactive, M1 antagonist inactive, FXIa inh mix inactive, M1 agonist inactive, FXIIa mix inh inactive, D1 PAM confirm 25280, D1 no dopamine inactive and Isoprot counter active.
For O=C1CN=C(c2ccccc2)c2ccccc2N1Cc1ccc(C(F)(F)F)cc1 the results were DAT uptake mod inactive.
`O=C(CCCOc1ccc(Cl)cc1Cl)N1CCC2(CC1)OCCO2` gave D1 allo mod 6.6, DAT uptake mod inactive, M1 antagonist inactive, FXIa inh mix inactive, M1 agonist inactive, FXIIa mix inh inactive, D1 PAM confirm 8848, D1 no dopamine inactive and Isoprot counter active.
`CCOC(=O)N(c1ccccc1)P1(=S)OCC(C)O1` (stereo not drawn) gave DAT uptake mod inactive, FXIa inh mix inactive and FXIIa mix inh inactive.
`CCC(=O)Nc1cc(C(=O)N2CCC3(CC2)OCCO3)ccc1S(=O)(=O)c1ccc(C)cc1` gave D1 allo mod inactive, DAT uptake mod inactive, M1 antagonist inactive and M1 agonist inactive.
O=c1[nH]c2ccccc2c(=O)n1-c1cccc(Cl)c1 was read as D1 allo mod 9.2, M1 antagonist inactive, M1 agonist inactive, D1 PAM confirm 10464, D1 no dopamine inactive and Isoprot counter active.
COc1ccc2nc(/N=C/c3c(O)n(-c4cccc(Cl)c4)c(=O)[nH]c3=O)sc2c1 was read as DAT uptake mod inactive.
Screening Cn1c(=O)cc(OCCCC(=O)N2CCC3(CC2)OCCO3)c2ccccc21 returned DAT uptake mod inactive.
Screening NCCc1ccc(O)cc1 returned D1 allo mod 5.1, DAT uptake mod inactive, M1 antagonist inactive, FXIa inh mix inactive, M1 agonist inactive, FXIIa mix inh inactive, D1 PAM confirm 7676, D1 no dopamine 17832 and Isoprot counter active.
Screening O=c1[nH]c2ccccc2o1 returned DAT uptake mod inactive.
